# Measured values: the supplement of paper PMC12636033
# ± gives the standard deviation of the averaged measurements. The full ranking holds about 33,000 sequences; the median of “E-score (rank enrichment, -0.5 to 0.5)” is about -0.0028, and the highest 2% start at about 0.23. This excerpt belongs to a sample that is enriched for the highest values.
# Test system: 2Sb-muMax20 (muMax20 with two 1,3-bis(methyl)benzene Cys staples, A13C/A17C and Q88C/A92C, C-terminal Lys)
# Assay: PBM 8-mer E-score (E-score (rank enrichment, -0.5 to 0.5)); higher = stronger preferential binding
# Experimental: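 Protein binding microarray (universal PBM chip covering all 10-mers in fixed probe flanks) with chemically synthesized human Max(13-93) bHLH-LZ analogs (not full-length Max) bearing noncanonical residues (hArg, Tha, Aib, Nle at 65) and aromatic Cys staples. Read-out per 8-mer (and its reverse complement): E-score (rank-based enrichment, -0.5 to 0.5) and Z-score of median probe intensity.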
row,Sequence,PBM 8-mer E-score
1,GATAATAC,0.234 ± 0.042
2,AATTACCC,0.286 ± 0.012
3,CTGACGCC,-0.0915 ± 0.025
4,TACGAAGA,0.16 ± 0.034
5,AGTTAGAA,0.0284 ± 0.083
6,AGGCGAGG,0.0445 ± 0.00056
7,CTATTTCA,0.135 ± 0.01
8,CTCATGTA,0.0268 ± 0.039
9,ATCTTACA,0.075 ± 0.012
10,ATTACAGG,0.286 ± 0.0044
11,CATATTAA,0.238 ± 0.062
12,ATTACCCG,0.0122 ± 0.03
13,ATTGTACC,0.178 ± 0.035
14,ATTCCTCC,0.129 ± 0.052
15,ACGTGGAT,0.207 ± 0.043
16,GGAGAGTA,-0.0215 ± 0.08
17,TACCTTAA,-0.0174 ± 0.012
18,AATGACCC,0.231 ± 0.0025
19,CTCAAGTC,0.0478 ± 0.02
20,ATAGCAAC,0.031 ± 0.02
21,TACATTAA,0.25 ± 0.03
22,ACATGAAA,0.0717 ± 0.024
23,CAAATATA,0.151 ± 0.0063
24,AAGTATAA,0.196 ± 0.052
25,AATATGAG,-0.034 ± 0.019

row,Sequence,PBM 8-mer E-score
1,ACCCAAAA,-0.0026 ± 0.17
2,CATGTGGG,0.193 ± 0.0078
3,CCTTTTTC,0.0688 ± 0.1
4,AACGTTCA,0.0627 ± 0.039
5,ACTGTTTC,0.0301 ± 0.064
6,GAGGGTCA,-0.00483 ± 0.032
7,GCGGCGAC,-0.148 ± 0.0016
8,AATGGCGT,0.0723 ± 0.025
9,GATCAACA,-0.139 ± 0.023
10,CCATGTAC,-0.0138 ± 0.036
11,GTACCCCA,0.195 ± 0.023
12,CACTTGAC,-0.0462 ± 0.076
13,AGAGCCAT,-0.0498 ± 0.022
14,CCACTCAA,0.199 ± 0.032
15,GGGGATCA,0.0797 ± 0.027
16,ACGAAGAT,0.0215 ± 0.059
17,ATAACATA,0.2304 ± 0.0015
18,GATAGCTA,0.0488 ± 0.04
19,AACCCTCT,-0.0379 ± 0.0099
20,ATCTACTG,-0.00445 ± 0.014
21,AATAAAAG,0.241 ± 0.065
22,ACAAAATG,0.238 ± 0.039
23,AGTTCGTA,-0.119 ± 0.064
24,CCCCAAAG,-0.0426 ± 0.063
25,ATAGTAAA,0.233 ± 0.068

row,Sequence,PBM 8-mer E-score
1,ATTAATTG,0.175 ± 0.039
2,ACAACAAG,0.259 ± 0.0048
3,ATAACTTG,0.253 ± 0.032
4,CGCCTCCG,-0.115 ± 0.014
5,AGGGTTGC,-0.0164 ± 0.024
6,CATAAGTA,0.163 ± 0.049
7,ATGATCAG,-0.0255 ± 0.099
8,ACACTACG,0.0974 ± 0.045
9,CGCTGACA,-0.122 ± 0.0063
10,AACCCTTC,0.11 ± 0.054
11,AGTATCTA,0.329 ± 0.0077
12,CGCTACTC,-0.172 ± 0.031
13,AAATAATC,-0.0306 ± 0.048
14,AACATATG,0.182 ± 0.013
15,CCGCCCAA,-0.0271 ± 0.08
16,ATCATGAG,0.0432 ± 0.081
17,AGTAATAC,-0.0436 ± 0.038
18,CACGTGCA,0.417 ± 0.026
19,ATAAAGCG,0.0637 ± 0.015
20,CATGGGGA,0.172 ± 0.05
21,CCCCCACC,-0.264 ± 0.062
22,AAGCTAGG,-0.00121 ± 0.038
23,AATTAAGC,0.121 ± 0.063
24,GCTGTATA,0.218 ± 0.05
25,CCCCTCCC,0.297 ± 0.13

row,Sequence,PBM 8-mer E-score
1,GGCATGCA,-0.0517 ± 0.02
2,CGTGCCCC,0.0242 ± 0.014
3,CCCCGGCG,-0.233 ± 0.056
4,AATGAATA,0.156 ± 0.018
5,GTTCCCCA,0.0903 ± 0.0034
6,ATTGGGGA,0.244 ± 0.0088
7,CAACCGGG,-0.22 ± 0.053
8,ATGATCCG,-0.186 ± 0.035
9,AGGAGGGG,0.297 ± 0.06
10,ATAATAGA,0.087 ± 0.027
11,ATAACGTC,0.0413 ± 0.0089
12,ATATGGAA,0.0497 ± 0.036
13,CAATACAA,0.234 ± 0.0058
14,ATATCGAA,0.0967 ± 0.018
15,AGGTATAA,0.147 ± 0.0065
16,CATCCCGG,-0.179 ± 0.11
17,GTTCCGTA,-0.187 ± 0.024
18,ACCCATAT,0.252 ± 0.051
19,AAGTTCGG,-0.224 ± 0.029
20,CGATCAGA,-0.199 ± 0.015
21,CCGGTATC,-0.171 ± 0.092
22,AGGGTGGA,-0.0307 ± 0.022
23,ATAAGGAA,-0.0755 ± 0.029
24,CGGCCCAA,-0.0811 ± 0.15
25,ACACCCCA,0.224 ± 0.036

row,Sequence,PBM 8-mer E-score
1,ACCCCTCG,0.0393 ± 0.084
2,CATTGGGA,-0.021 ± 0.0046
3,AGATGTAT,0.181 ± 0.031
4,TGGGGGAA,0.0145 ± 0.015
5,CCCTGAGC,0.0168 ± 0.058
6,AGTATTTA,0.195 ± 0.012
7,GATCAATC,-0.0898 ± 0.043
8,GGGACCGA,-0.24 ± 0.04
9,CGTATCTA,-0.126 ± 0.083
10,ACGTGAGG,0.0924 ± 0.012
11,GACGTGGA,0.0221 ± 0.026
12,AATATGAT,0.252 ± 0.03
13,CATGTATA,0.15 ± 0.062
14,TCCCGCCA,-0.0896 ± 0.035
15,ACTATTAA,0.176 ± 0.026
16,CAGATGGG,-0.06 ± 0.043
17,AACTTTGT,0.12 ± 0.0076
18,CACCCAAA,0.211 ± 0.02
19,GCCACTTA,-0.042 ± 0.068
20,GTGGGGAA,0.293 ± 0.012
21,CAATAATC,0.189 ± 0.047
22,AATGTAAA,0.211 ± 0.015
23,GGGGATTA,0.278 ± 0.013
24,CCCGTCGA,-0.109 ± 0.064
25,GATGCGAC,0.0229 ± 0.095

row,Sequence,PBM 8-mer E-score
1,AATTAGCC,-0.107 ± 0.095
2,ATAACCTG,0.113 ± 0.024
3,AAACAAAC,0.0967 ± 0.0062
4,GTGGGGCA,0.0926 ± 0.0061
5,GCCCCAAC,0.315 ± 0.0087
6,AGTCGAAG,0.0391 ± 0.095
7,GTACGTTA,0.0622 ± 0.061
8,CACGTGCC,0.377 ± 0.015
9,ATAGTTAG,0.136 ± 0.038
10,ATATCATA,0.239 ± 0.055
11,AACAAGTC,0.232 ± 0.0046
12,ATTAATGG,0.0434 ± 0.0092
13,AAATAATG,0.2315 ± 0.002
14,GCTCTCTA,-0.0575 ± 0.015
15,ATAAACAT,0.246 ± 0.014
16,CACATATA,0.21 ± 0.068
17,GAAAGCTC,-0.175 ± 0.051
18,CTAATCCA,0.0132 ± 0.01
19,GGCAATAC,-0.0237 ± 0.039
20,CCAACGCC,-0.0186 ± 0.026
21,CTCGGCGA,-0.0762 ± 0.055
22,TTACCCAA,0.26885 ± 6.4e-05
23,GGCGCAAC,-0.0786 ± 0.013
24,AGCAGACA,-0.0463 ± 0.0083
25,CCAGTGGC,-0.0927 ± 0.044

row,Sequence,PBM 8-mer E-score
1,CCATGTGA,0.109 ± 0.036
2,ACCTTGCA,0.0732 ± 0.0055
3,CTAATCAC,0.14 ± 0.0037
4,CCGCGCGC,0.01 ± 0.0081
5,GGGCGGGA,0.3 ± 0.018
6,CGGTGGGA,0.00626 ± 0.078
7,CTGTAATA,0.0526 ± 0.019
8,CTGCATTC,0.0548 ± 0.014
9,CCGTATAC,0.0522 ± 0.032
10,ACCACCCA,0.073 ± 0.062
11,CTATTAAA,0.125 ± 0.055
12,AAACCTAC,0.279 ± 0.06
13,CATGATTA,0.236 ± 0.035
14,CTGGGGCA,-0.128 ± 0.0081
15,CGTGTTCC,-0.101 ± 0.093
16,TCACTGAA,0.0386 ± 0.03
17,AAATATAC,0.138 ± 0.019
18,GTCCCCTA,0.093 ± 0.011
19,GTATGAGA,0.0453 ± 0.12
20,CACACCTC,0.11 ± 0.0036
21,CTCCAATA,0.0951 ± 0.05
22,CCCTCACC,0.0586 ± 0.062
